Results published in PubChem BioAssay (NCATS).
Inconclusive results are not listed. Active and inactive are the calls of the source. The call rests on the fitted dose curve; in most records, active means well fitted cell-killing curve with a large enough effect; inconclusive means small, poorly fitted or top-dose-only effect, or effect the other way; inactive means flat fitted curve, though single readings scatter.

How the values were obtained:
Assay in all cases: Primary qHTS to identify gynecologic anti-cancer compounds using libraries of approved drugs and bioactive compounds (AID 1345084); further: nearly all actives have a fitted effect of over 55% in size
CAOV3 = settings: Gynecologic cancer cell panel viability, ATPlite luminescence, 48 h; series mostly up to 57.5 µM
Outline: (§1)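 Cell viability after 48 h drug treatment, ATPlite luminescence readout; five doses.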

CASKI = settings: Gynecologic cancer cell panel viability, ATPlite luminescence, 48 h; series mostly up to 57.5 µM
Outline: as §1

Es-2 = settings: Gynecologic cancer cell panel viability, ATPlite luminescence, 48 h; series mostly up to 57.5 µM
Outline: as §1

HeLa = settings: Gynecologic cancer cell panel viability, ATPlite luminescence, 48 h; series mostly up to 57.5 µM
Outline: as §1

Hek293T = settings: Gynecologic cancer cell panel viability, ATPlite luminescence, 48 h, control line for the selectivity index; series mostly up to 57.5 µM
Outline: as §1

JEG-3 = settings: Gynecologic cancer cell panel viability, ATPlite luminescence, 48 h; series mostly up to 57.5 µM
Outline: as §1

OV90 = settings: Gynecologic cancer cell panel viability, ATPlite luminescence, 48 h; series mostly up to 57.5 µM
Outline: as §1

PA-1 = settings: Gynecologic cancer cell panel viability, ATPlite luminescence, 48 h; series mostly up to 57.5 µM
Outline: as §1

SKOV3 = settings: Gynecologic cancer cell panel viability, ATPlite luminescence, 48 h; series mostly up to 57.5 µM
Outline: as §1

Tov-21-G = settings: Gynecologic cancer cell panel viability, ATPlite luminescence, 48 h; series mostly up to 57.5 µM
Outline: as §1

Tov112D = settings: Gynecologic cancer cell panel viability, ATPlite luminescence, 48 h; series mostly up to 57.5 µM
Outline: as §1

Measured: Potency

CC(C)(OC1OC(CO)C(O)C(O)C1O)C1CCC(O)(CO)C2CC(O)C(C)(O)C2C1 (stereo not given)
inactive: all assays above

C/C=C/C1=CC2=CC(=O)C(C)(O)C(OC(=O)c3c(C)cc(O)cc3O)C2CO1 (stereo not given)
inactive: all assays above

C[C@@H]1CC[C@]2(C)C3(C)CC[C@@]2(OC3=O)[C@@]12C[C@H](c1ccoc1)OC2=O
inactive: all assays above

CC(=O)c1c(C)cc(O)cc1O[C@@H]1O[C@H](CO)[C@@H](O)[C@H](O)[C@H]1O
inactive: all assays above

Nc1ncnc2c1ncn2[C@H]1CCCO1
inactive: all assays above

COc1cc2c(cc1OC)CN(C(=O)[C@@H](NCc1ccncc1)C(C)(C)C)CC2
inactive: all assays above

CCC(=O)N[C@@H]1Cc2ccccc2[C@H](c2ccccc2)C1
inactive: all assays above

CC1CCC2C(C)(C)C(O)CCC2(C)C12Cc1c(O)cc3c(c1O2)CN(C(CCC(N)=O)C(=O)O)C3=O (stereo not given)
inactive: all assays above

COc1cc(C2Oc3c(O)cc(CCCO)cc3C2CO)ccc1O[C@H]1O[C@H](C)[C@@H](O)[C@H](O)[C@@H]1O (stereo not given in full)
inactive: all assays above

CCC[C@@H]1C[C@@H](C(=O)N[C@@H]([C@H]2O[C@H](SC)[C@H](O)[C@@H](O)[C@@H]2O)[C@@H](C)O)N(C)C1
inactive: all assays above

CCNC(=O)[C@@H]1CCCN1C(=O)[C@H](CCCN=C(N)N)NC(=O)[C@H](CC(C)C)NC(=O)[C@@H](C)NC(=O)[C@H](Cc1ccc(O)cc1)NC(=O)[C@H](CO)NC(=O)[C@H](Cc1c[nH]c2ccccc12)NC(=O)[C@H](Cc1cnc[nH]1)NC(=O)[C@@H]1CCC(=O)N1
inactive: all assays above

N[C@@H](CC(=O)N1CCn2c(nnc2C(F)(F)F)C1)Cc1[nH]nc2c(F)c(F)ccc12
inactive: all assays above

CC(=O)O[C@@H]1C[C@@]23C[C@@]24CC[C@H](OC2OC[C@@H](O)[C@H](O)[C@H]2O)C(C)(C)[C@@H]4CC[C@H]3[C@]2(C)CC3OC4(C[C@@H](C)C3[C@@]12C)OCC1(C)OC14 (stereo not given in full)
inactive: all assays above

O=C(COc1ccc(Cl)cc1)NC1CCC(NC(=O)COc2ccc(Cl)cc2)CC1 (stereo not given)
inactive: all assays above

CCCC(N[C@@H](C)C(=O)N1[C@H](C(=O)O)C[C@@H]2CCCC[C@@H]21)C(=O)OCC (stereo not given in full)
inactive: all assays above
